Caspase-7 inhib: caspase-7 (human) inhibition, allosteric or competitive; P55210; recombinant caspase-7, Ac-DEVD-AFC fluorescence rate; Potency, µM (doses to about 57.5 µM), for inactives: top-dose activity change, negative = inhibition, actives largely listed as inhibitors; 75,000 tested, 0.02% active; active = well fitted inhibition curve with a large enough effect in the main read-out, with a control signal flat, not every such curve was filed as active; inconclusive = small, poorly fitted or top-dose-only effect, or a change in a side signal; also: % of control where 0% means no effect
Target sequence (P55210 24-198 limits assumed): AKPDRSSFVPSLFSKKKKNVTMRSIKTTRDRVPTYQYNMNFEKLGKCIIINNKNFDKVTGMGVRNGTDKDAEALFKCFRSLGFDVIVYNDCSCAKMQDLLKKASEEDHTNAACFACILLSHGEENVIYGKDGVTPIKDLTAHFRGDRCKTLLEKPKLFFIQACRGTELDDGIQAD
Target sequence (P55210 207-303 limits assumed): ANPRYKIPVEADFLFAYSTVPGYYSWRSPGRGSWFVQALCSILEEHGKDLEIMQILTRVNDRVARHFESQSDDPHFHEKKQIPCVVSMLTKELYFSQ
HEK293 cAMP cs: counter-screen for TSHR agonists: cAMP increase in parental HEK293 | 73,000 tested, 2.5% active | Potency, µM (titrated, usually from 57.1 µM), for the others: at the highest dose activation, most hits filed as activators | parental HEK293 CNG cAMP sensor, membrane potential fluorescence; also: % of control where 0% means no effect; nearly all actives have a fitted effect of over 55% in size
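Counterscreen for endogenous-receptor signalling: CNG-channel HEK 293 cells report cAMP rise by membrane depolarization. After 60 min dye equilibration with 100 uM RO 20-1724, compounds incubated 30 min before bottom-read fluorescence at 590 nm.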
Caspase-1 inhib: blocks human caspase-1 allosterically or competitively | Caspase-1 enzyme, Ac-WEHD-AFC fluorogenic rate | Potency, µM (series often up to 57.5 µM), without a hit: at the highest dose activity change, negative = inhibition, actives largely listed as inhibitors | 75,000 tested, 0.03% active | AID 900;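 also: plate controls were vehicle for no effect and no substrate for full effect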
Target sequence (P29466 120-297 limits assumed): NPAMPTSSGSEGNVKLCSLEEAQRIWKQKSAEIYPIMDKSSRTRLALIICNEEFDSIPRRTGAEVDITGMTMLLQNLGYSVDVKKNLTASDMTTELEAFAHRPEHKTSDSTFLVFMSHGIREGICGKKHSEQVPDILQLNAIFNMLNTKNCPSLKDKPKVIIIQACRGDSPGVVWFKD
Target sequence (P29466 317-404 limits assumed): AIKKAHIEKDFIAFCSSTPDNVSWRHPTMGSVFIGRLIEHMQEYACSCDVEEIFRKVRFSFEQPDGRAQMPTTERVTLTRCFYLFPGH
TSHR agonist: agonists of human thyroid stimulating hormone receptor. P16473. Potency, µM (series often up to 57.1 µM), without a hit: at the top dose activation, most hits filed as activators. 73,000 tested, 0.48% active. HEK293-CNG-TSHR cells (CNG channel as cAMP sensor), membrane potential dye, cAMP. AID 926; active = well fitted activation curve with a large enough effect in the main read-out, with a control signal flat, not every such curve was filed as active; inconclusive = small, poorly fitted or top-dose-only effect, or a change in a side signal; inactive = no such curve, though single readings can be large or run the other way; % of control where 0% means no effect;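 also: the control signal comes from parental cells without the receptor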
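cAMP rise detected as CNG-channel membrane depolarization by fluorescent dye (emission 590 nm), 30 min after compound, following 60 min dye loading containing 100 uM RO 20-1724 at room temperature. Cells: TSHR/CNG HEK 293, with parental CNG HEK 293 as control.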
The depositor's hits bear a star; ? = inconclusive; . = not tested or not shown; ! = repeats disagree; [ ] = dose if it differs, or a comment. Compounds with a hit are over-represented: about 2.6% of the library has one in this group of screens. Unless noted, calls follow the shape of the dose curve; as a rule, active = well fitted curve in the direction sought with a large enough effect; inconclusive = small, poorly fitted or top-dose-only effect, or another doubt; inactive = no such curve, though single readings can be large; an effect the other way counts as inactive or inconclusive. Potency is read from the fitted curve at half-maximal effect.

SMILES	Caspase-7 inhib	HEK293 cAMP cs	Caspase-1 inhib	TSHR agonist
Cc1c(C(=O)NCc2ccc3c(c2)OCO3)oc2ccccc12	-4%	25µM*	-3%	?
O=C1CC(c2cccc(Cl)c2)Cc2nc(N3CCOCC3)ncc21 (stereo not given)	0%	5µM*	-1%	?
O=C(NCc1ccc2c(c1)OCO2)C(c1ccco1)N(C(=O)c1csnn1)c1ccccc1 (stereo not given)	-1%	7%	-1%	3.2µM*
Cc1cc(C(=O)CN(Cc2ccc(F)cc2)S(=O)(=O)c2ccc3c(c2)OCCO3)c(C)n1C	0%	-1%	-5%	12%
Cc1ccc(S(=O)(=O)N2CCN(C(=O)CN3CCc4ccccc4C3)CC2)cc1	0%	10µM*	2%	?
O=C(c1cc(-c2ccc(O)cc2)on1)N1CCc2ccccc2C1	-8%	20µM*	-14%	?
O=C(c1ccc(Cl)c(Cl)c1)N(Cc1ccco1)c1ccc(O)cc1	13µM*	?	0%	?
CCCCNc1nc(C)nc2c1nc(-c1ccccc1)n2CCN(C)C	0%	25µM*	-2%	?
COc1ccc(OC)c(C(c2nnnn2C2CCCC2)N2CCN(c3ccc(F)cc3)CC2)c1 (stereo not given)	-2%	?	-2%	?
C#C[C@@]1(O)CC[C@H]2[C@H]3CCC4=Cc5oncc5C[C@]4(C)[C@@H]3CC[C@@]21C	.	7%	.	29%
CN(c1ccc(OCc2nnc(-c3ccccc3)o2)cc1)S(=O)(=O)c1ccccc1	-3%	16µM*	-2%	?
COC(=O)C/C=C\[C@@H](C)[C@@H](/C=N\OCC[C@@H]1C=C[C@H](OC(C)=O)[C@H](COC(C)=O)O1)OC	1%[11.5 µM]	7%[11.4 µM]	-4%[11.5 µM]	-4%[11.4 µM]
O=C(O)Cc1c[nH]c2ccc(O)cc12	-1%	?	2%	?
Cc1ccccc1OCc1nc2ccccc2c(=O)n1/N=C/c1ccco1	-1%	16µM*	1%	?
CC1CCc2sc3nc(NCc4ccco4)n4ncnc4c3c2C1 (stereo not given)	-6%	2%	-2%	10%
CCOC(=O)C1=C(C)Nc2nc(SC)nn2C1c1ccc(C(=O)OC)cc1 (stereo not given)	0%	12%	-1%	16µM*
c1ccc(OCCSc2nnnn2C2CCCCC2)cc1	-3%	25µM*	-3%	?
COC(=O)C/C=C\[C@@H](C)[C@@H](/C=N\O[C@@H]1O[C@H](COC(C)=O)[C@H](OC(C)=O)[C@H](OC(C)=O)[C@H]1OC(C)=O)OC	1%[11.5 µM]	5%[11.4 µM]	-1%[11.5 µM]	20%[11.4 µM]
COc1cccc(/C=N/n2c(-c3ccco3)nc3ccccc3c2=O)c1	-1%	16µM*	-2%	?
c1ccc(CC2CCN(c3nc(N4CCOCC4)nc(N4CCOCC4)n3)CC2)cc1	-2%	-1%	0%	7.9µM*
COc1ccc(CNc2ncncc2-c2cccnc2)c(OC)c1	-5%	5%	-4%	10%
Cc1noc(C)c1C(=O)N1CCC[C@@]2(CCN(C(=O)Nc3cccc(F)c3)C2)C1	1%	14%	-1%	5%
N#C/C(=C\N1CCNC1=S)C(=O)c1ccc2ccccc2c1	-5%[11.5 µM]	15%[11.4 µM]	-2%[11.5 µM]	13%[11.4 µM]
O=S(=O)(c1ccccc1)N1CCC[C@@]2(CCN(Cc3ccccc3)C2)C1	0%	?	-1%	?
NC(=O)N[C@H]1NC(=O)NC1=O	2%[25.7 µM]	13µM*	-10%[25.7 µM]	?
SMILES	Caspase-7 inhib	HEK293 cAMP cs	Caspase-1 inhib	TSHR agonist
COc1ccccc1CNc1ncnc2ccc(-c3ccoc3)cc12	-5%	20µM*	-4%	?
Cc1cccc(-c2noc(CN(C(=O)c3ccc4c(c3)OCO4)C(C)C)n2)c1	-5%	32µM*	-1%	?
O=C(c1ccccc1)N(Cc1ccccc1)c1ccccn1	0%	21%[11.4 µM]	0%	4µM*
Cc1c(-c2nc(N)nc(C3CC3)c2C)nc(N)nc1C1CC1	-2%[11.5 µM]	1%[11.4 µM]	-2%[11.5 µM]	-5%[11.4 µM]
CN(CCc1ccccn1)c1ccc2c(c1)Cc1ccccc1-2	-3%[11.5 µM]	-1%[11.4 µM]	0%[11.5 µM]	-1%[11.4 µM]
COCCn1c(C(=O)N2CCCC2)cc2c1C[C@H]1CN(C(=O)c3ccccc3)[C@@](Cc3ccc(F)cc3)(C(=O)OC)[C@@H]21	-2%	13µM*	-1%	?
Cc1nccn1C[C@@H]1CCc2c(c3ccccc3n2C)C1=O	0%[25.7 µM]	-1%[25.6 µM]	1%[25.7 µM]	4%[25.6 µM]
CC(C)=CCC/C(C)=C/CO/N=C1/C[C@@H](O)[C@@H](O)[C@@H]2[C@@H]3C(=O)N(C[C@@H]4CCCO4)C(=O)[C@H]3CC[C@@H]12	-1%[11.5 µM]	-11%[11.4 µM]	1%[11.5 µM]	-15%[11.4 µM]
O=C(CSc1nnc(-c2ccc(Br)cc2)o1)Nc1cccc2ccccc12	-6%	12%	-1%	0.04µM*
CC(=O)c1c(C(C)=O)c(C)n(-c2ccc(C(=O)O)cc2)c1C	-24%	5%	-13%	-1%
COc1ccccc1OCC(=O)N(Cc1nc(-c2ccc(Cl)cc2)no1)C(C)C	-5%	?	-2%	?
CCOC(=O)c1ccccc1NC(=O)Cn1c(-c2nonc2N)nc2ccccc21	-5%	25µM*	-7%	?
COCCn1c(SCC(=O)N2CCCc3ccccc32)nc2ccccc2c1=O	5%	20µM*	-2%	?
COCC(=O)N1CCC2(CC1)CN(Cc1cc(C(F)(F)F)cc(C(F)(F)F)c1)C2	0%	-9%	-2%	-1%
COc1ccc(C(=O)NC2CCN(S(=O)(=O)Cc3ccccc3)CC2)c(OC)c1	6%	10µM*	-1%	?
COCCn1nnnc1C(c1ccc(OC)cc1OC)N1CCN(c2ccccc2F)CC1 (stereo not given)	-1%	25µM*	0%	?
COc1ccc(-c2nnc(SCC(=O)N3CCc4ccccc4C3)o2)cc1	-2%	25µM*	-5%	?
O=C1CCC[C@@H](C(C(=O)OCc2ccccc2)C(=O)OCc2ccccc2)C1	-2%[11.5 µM]	8%[11.4 µM]	-4%[11.5 µM]	16%[11.4 µM]
N=c1n(CCN2CCOCC2)c2ccccc2n1CC(O)COc1ccccc1 (stereo not given)	3%	?	1%	?
CN(C)c1ncc2nc(-c3cc(F)cc(F)c3)c(=O)n(C3CC3)c2n1	?	-12%	.	-8%
Cc1c(C(=O)Nc2ccccc2)sc2nc(-c3ccccc3)cn12	-2%	32µM*	0%	?
CCCC(c1nnnn1C1CCCC1)N1CCN(c2ccccc2F)CC1 (stereo not given)	-3%	5µM*	-3%	?
O=C(O)CC[C@]1(C(=O)O)CCC(=O)c2ccccc21	0%[11.5 µM]	10%[11.4 µM]	-2%[11.5 µM]	2%[11.4 µM]
c1ccc(-c2nc(N3CCCCCC3)nc(-n3ccnc3)n2)cc1	-1%	30%	-1%	4µM*
CN(C)c1ccc2c(c1)OC(N)=C(C#N)C2c1cccc(F)c1 (stereo not given)	?	32µM*	?	?
CCOC(=O)c1cc(C#N)c(SCc2ccc(C#N)cc2)nc1C	-24%	32µM*	-10%	?
Cc1occc1-c1nc(-c2ccccn2)no1	-1%	0%	-4%	4%
COC(=O)C/C=C\[C@@H](C)[C@@H](/C=N\OC[C@@H]1O[C@H](c2ccccc2)C=C[C@@H]1Oc1ccc(OC)cc1)OC	0%[11.5 µM]	?	-3%[11.5 µM]	?
